# Screening results as filed in PubChem BioAssay.
# This is a sample that favours compounds with a hit; in the whole collection about 3.5% have one here.
# Anthrax LF inh2: inhibitors of Bacillus anthracis lethal factor protease. inhibition, % at 10 µM. AID 588501. multiplex microsphere protease cleavage assay, LF. P15917. 0.12% of 360,000 active; also: plate controls were buffer without enzyme for full effect and enzyme alone for no effect
# Target sequence (P15917 whole entry, looked up): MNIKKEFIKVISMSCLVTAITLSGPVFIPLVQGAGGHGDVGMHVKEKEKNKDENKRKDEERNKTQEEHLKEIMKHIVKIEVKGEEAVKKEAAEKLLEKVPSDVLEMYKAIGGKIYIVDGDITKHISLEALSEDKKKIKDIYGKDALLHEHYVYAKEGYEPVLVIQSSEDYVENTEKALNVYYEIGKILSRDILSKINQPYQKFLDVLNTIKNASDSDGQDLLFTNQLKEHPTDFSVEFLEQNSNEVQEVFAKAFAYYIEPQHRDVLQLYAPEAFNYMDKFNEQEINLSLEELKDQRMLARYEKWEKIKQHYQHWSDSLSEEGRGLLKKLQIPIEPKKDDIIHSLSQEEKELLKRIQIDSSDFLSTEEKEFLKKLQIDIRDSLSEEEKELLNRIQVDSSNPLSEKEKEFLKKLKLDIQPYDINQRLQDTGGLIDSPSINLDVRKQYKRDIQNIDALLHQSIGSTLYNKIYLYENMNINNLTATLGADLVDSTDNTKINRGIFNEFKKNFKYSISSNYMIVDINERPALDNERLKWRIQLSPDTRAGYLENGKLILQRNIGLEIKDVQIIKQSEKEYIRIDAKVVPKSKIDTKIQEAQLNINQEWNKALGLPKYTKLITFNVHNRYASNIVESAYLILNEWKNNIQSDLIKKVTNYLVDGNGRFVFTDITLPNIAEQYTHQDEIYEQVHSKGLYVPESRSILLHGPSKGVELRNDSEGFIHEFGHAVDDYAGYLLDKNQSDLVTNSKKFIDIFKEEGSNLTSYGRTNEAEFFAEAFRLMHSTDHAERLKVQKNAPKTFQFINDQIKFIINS
# BoNT-F LC inh: BoNT F light chain protease inhibition. Multiplex microsphere protease cleavage assay, flow cytometry. 0.22% of 360,000 active. inhibition, % at 10 µM; in the data active = inhibition above about 35%, passing the limit was not always enough; inconclusive = no clear call, values can overlap the other calls; also: plate controls were buffer without enzyme for full effect and enzyme alone for no effect
# BoNT-A LC inh2: blocks Botulinum neurotoxin A light chain protease | multiplex microsphere protease substrate cleavage, flow cytometry | inhibition, % at 10 µM | 0.17% of 360,000 active | AID 588499; also: plate controls were buffer without enzyme for full effect and enzyme alone for no effect
# BJeLR lethal: BJeLR cell viability loss | BJeLR (HRASV12) viability, CellTiter-Glo ATP luminescence, 48 h | inhibition, % (no concentration beside the values) | 0.17% of 300,000 active | AID 1554; in the data active = inhibition above about 50%; inconclusive = no clear call, values can overlap the other calls
# Autofluor counter: compound fluorescence in toxin protease inhibitor counterscreen; fluorescence intensity (concentration not given with the values); compound autofluorescence counterscreen, microsphere flow cytometry; stronger effect = higher value; 3.1% of 360,000 active; in the data active = fluorescence intensity above about 16000; inconclusive = no clear call, values can overlap the other calls
# Active calls of the source: *; ? = inconclusive; . = not tested or not shown. Rule as the data show it, unless noted: active = inhibition above about 30%; inconclusive = no clear call, values can overlap the other calls; inactive = below that.
SMILES,Anthrax LF inh2,BoNT-F LC inh,BoNT-A LC inh2,BJeLR lethal,Autofluor counter
O=C1CC(NCc2ccccc2)C(=O)N1c1ccc(F)cc1 (stereo not drawn),-5,-8,-1,.,4038
O=S(=O)(c1ccc(-c2csc(-c3cccnc3)n2)cc1)N1CCCCC1,-4,-2,0,9,22447*
COc1ccc(C2(C#N)CCC(=O)N2c2ccccc2)cc1 (stereo not drawn),6,-11,-4,1,4217
COC(=O)C1(C)COP(=O)(Nc2ccc(OC)cc2)OC1 (stereo not drawn),3,4,-1,.,5630
Cc1cc2nc(-c3ccccc3)c(Cc3cccc(F)c3)n2c(C)c1Br,5,-8,3,.,5507
CCC(Sc1nc2cc3c(cc2c(=O)n1Cc1ccco1)OCO3)C(=O)Nc1ccccc1OC (stereo not drawn),-1,-1,?,-3,23027*
Cc1cc2ccccc2nc1SCC(=O)Nc1nc(-c2ccccc2)cs1,0,-2,0,-9,16277*
CCOC(=O)c1c(C)[nH]c(C(=O)COC(=O)C(C)N2C(=O)C3CCCCC3C2=O)c1C (stereo not drawn),-3,-9,-8,-4,24956*
CCc1cc(C(=O)NC2CCCc3c2cnn3-c2ccc(F)cc2F)no1 (stereo not drawn),-5,1,0,.,3425
COc1ccc(-c2c(C(=O)O)nc3ccccc3c2C(=O)O)cc1,-3,0,0,2,16308*
c1cncc(Nc2nc(-c3ccncc3)cs2)c1,0,-1,3,-6,18714*
O=C1/C(=C\c2cccs2)N=C(c2cccs2)N1Nc1ccccc1,50*,40*,68*,-1,5432
COCCNC(=O)CSc1nc2nc(C)cc(C)n2n1,-1,4,2,-7,22346*
COc1ccc(-c2c(S(=O)(=O)c3ccccc3)cnn2-c2ccccc2)cc1,-2,-1,1,4,21873*
Cc1cccc(NC(=O)C2CCN(S(=O)(=O)c3cccs3)CC2)n1,0,-5,?,1,17032*
C=CCOC(=O)c1sc(NC(=O)c2ccco2)nc1C,0,3,3,-1,19408*
Cc1c(C(=O)N2CCN(c3ccccn3)CC2)oc2ccccc12,-12,1,3,4,22383*
Cc1ccc(Cn2ccc(NC(=O)c3cc(-c4ccccc4)on3)n2)cc1,-4,-12,?,3,8729
COc1cc2[nH]c(-c3cccc(F)c3)cc(=O)c2cc1OC,7,-4,-1,5,4453
CN1C=CC=C/C1=C1\SC(=S)N(C2CCCCC2)C1=O,-4,3,?,-6,21024*
Fc1cccc(/C=N/NC(=S)Nc2ccccc2Cl)c1,-3,-3,0,2,2012
O=C(CC1SC2=NCCN2C1=O)Nc1ccc(Cl)cc1 (stereo not drawn),0,-7,-3,-8,17758*
CCOC(=O)c1ccc(NC(=O)Nc2ccc3c(c2)OCCO3)cc1,-9,1,0,0,9020
CC(C)=C(C#N)c1nc2ccccc2s1,-1,-14,-2,-2,11486
O=C(CCOc1ccccc1)NCC(c1ccco1)N1CCCCC1 (stereo not drawn),-1,7,0,6,5969
SMILES,Anthrax LF inh2,BoNT-F LC inh,BoNT-A LC inh2,BJeLR lethal,Autofluor counter
COc1ccc(S(=O)(=O)N(C)c2ccc(C(=O)N3CCC(C(N)=O)CC3)cc2)cc1OC,-5,-5,-1,1,4458
CCN(CC)C(=O)c1ccc(NS(=O)(=O)c2ccccc2)cc1,2,6,1,7,3742
O=C1CC(c2cccc(F)c2)SC(N(c2ccccc2)c2ccccc2)=N1 (stereo not drawn),-1,-2,0,-11,23403*
COCCn1c(=O)c2cc3c(=O)n(CCOC)c(=O)c3cc2c1=O,-5,2,1,-7,10789
COCCNC(=O)C1CCCN(C(=O)C2(c3ccc(Cl)cc3)CCCC2)CC1 (stereo not drawn),-3,-2,0,.,2881
C=C1CC2C=C(NC(C)=O)CC(C1)C2 (stereo not drawn),-3,-1,0,-5,22238*
COc1ccc(N=Cc2c(O)n(-c3cccc(C)n3)c(=O)c3ccccc23)c(OC)c1,63*,?,4,-1,3217
Cn1c2ccccc2c2ncn(Cc3ccco3)c(=O)c21,0,1,2,0,19514*
CCCNC(=O)C1(C)CCN(CCOc2ccc(Cl)cc2)C1 (stereo not drawn),-1,2,0,.,3981
COc1ccc(C(c2c(O)nc[nH]c2=O)c2c(O)nc[nH]c2=O)cc1,.,.,.,3,.
Cc1cc2nc(-c3cccc(Br)c3)c(Cc3ccccc3)n2c(C)c1Br,-2,-9,1,.,6229
C(=C\c1ccccc1)/CN1CCN(C(c2ccccc2)c2nnnn2Cc2ccccc2)CC1 (stereo not drawn),4,-4,0,.,5707
CC1=C(C(=O)N(C(C)C)C(C)C)CC(CC(=O)NC2CCCC2)C(=O)N1Cc1ccc(F)cc1 (stereo not drawn),-7,-6,-1,.,4370
CCOC(=O)Nc1ccc(S(=O)(=O)NCCCN2CCOCC2)cc1,-3,-3,-2,2,17393*
NC(Cc1ccc(C(F)(F)F)cc1)c1csc(Nc2ccc(C(=O)NCc3ccco3)cn2)n1 (stereo not drawn),-9,-11,0,.,2858
Nc1ccnn1C1CCNCC1,2,13,8,-3,19137*
COc1ccc(OC)c(-c2cc(C(=O)Nc3c(C)n(C)n(-c4ccccc4)c3=O)no2)c1,-5,-4,-1,-4,16603*
CCc1ccc(CNc2ccc3c(c2)ncn3C)cc1,-3,1,4,17,21662*
O=c1nc2ccccc2c2n1CC(CN1CCN(c3cccc(Cl)c3)CC1)N2 (stereo not drawn),-2,-6,-7,9,17652*
Cc1ccc(CSCCNC(=O)CSCc2ccc([N+](=O)[O-])cc2)cc1,-3,-3,0,2,20785*
COC(=O)C1=C(C)N(Cc2cccnc2)C(=O)C1,1,6,2,7,22058*
Fc1ccccc1-c1nnc2c3ccccc3nc(N3CCOCC3)n12,-6,1,1,8,19272*
Cc1ccc(S(=O)(=O)N(CC(=O)N2CCN(c3ccc(F)cc3)CC2)C2CCCCC2)cc1,1,-7,-1,6,23859*
O=C(c1ccc(NS(=O)(=O)c2cccc([N+](=O)[O-])c2)cc1)N1CCN(C(=O)c2ccco2)CC1,13,4,1,.,3504
OCCN1CCN(c2ncnc3c2ncn3[C@H]2CN(Cc3cccc(C(F)(F)F)c3)C[C@@H](CO)O2)CC1,3,-3,0,.,3786
COc1ccc(C(CNC(=O)CCOc2ccccc2)N(C)C)cc1 (stereo not drawn),.,.,.,-8,.
O=C(CSc1ncn(-c2ccccc2)n1)Nc1ccc2c(c1)OCO2,-6,-12,-1,-3,10774
Cc1cccc(C(=O)OCC(=O)Nc2ccc3c(c2)OCCO3)c1O,-3,-4,-1,.,4309
COCCCNC(=O)c1cccn2c(=O)c3cc4ccccc4cc3nc12,8,3,?,-8,24282*
